Several values for one entry are separate records, joined by “and”; a condition that tells them apart may be missing. Equal entries are not always repeated. Records with an inconclusive call do not appear. A number with no mark means an inactive call. Activity calls are given as the source filed them. Calls come from the whole dose curve; as a rule, active = well fitted activation curve with a large enough effect in the repeat runs; inconclusive = weak or mixed curves; inactive = no such curve, though single readings can be large or run the other way.

The record followed here is PubChem BioAssay (Tox21).
% is set by controls: 0 for no effect and ±100 for the full control effect; potency is the fitted concentration of half-maximal effect.

The experiment deals with Nuclear receptor subfamily 1 group I member 2 (Rattus norvegicus) (UniProt Q9R1A7). The experiment in a line: Rat pregnane X receptor (rPXR) activation by small molecules, qHTS assay (AID 1346983). Note: nearly all actives have a fitted effect of over 20% in size. The following applies: rPXR luciferase reporter cells, One-Glo luminescence, 24 h; max activation: hits give high values. The source says: National Center for Advancing Translational Sciences [NCATS] NIH Chemical Genomics Center [NCGC] U.S. Environmental Protection Agency [EPA] National Institutes of Environmental Health Sciences [NIEHS] National Toxicology Program [NTP] Assay overview: The Pregnane X receptor (PXR), a ligand activated nuclear receptor plays a critical role in the regulation of genes involved in drug metabolism and transporters. PXR binds xenobiotics and when compounds interact with PXR produces enhanced expression of CYP3A genes. In humans PXR activation and CYP3A4 induction can be problematic due to their interactions with co-medicated drugs and decrease their efficacy or increase their own metabolism. However, there are known species-specific differences with regard to PXR activation that should be taken into account when animal PXR data are extrapolated to humans. A cell based rat PXR (rPXR) assay (developed by Puracyp, Inc., CA) was used to assess the activation of rPXR.
Sequence of Nuclear receptor subfamily 1 group I member 2 (Rattus norvegicus) (Q9R1A7 whole entry, looked up): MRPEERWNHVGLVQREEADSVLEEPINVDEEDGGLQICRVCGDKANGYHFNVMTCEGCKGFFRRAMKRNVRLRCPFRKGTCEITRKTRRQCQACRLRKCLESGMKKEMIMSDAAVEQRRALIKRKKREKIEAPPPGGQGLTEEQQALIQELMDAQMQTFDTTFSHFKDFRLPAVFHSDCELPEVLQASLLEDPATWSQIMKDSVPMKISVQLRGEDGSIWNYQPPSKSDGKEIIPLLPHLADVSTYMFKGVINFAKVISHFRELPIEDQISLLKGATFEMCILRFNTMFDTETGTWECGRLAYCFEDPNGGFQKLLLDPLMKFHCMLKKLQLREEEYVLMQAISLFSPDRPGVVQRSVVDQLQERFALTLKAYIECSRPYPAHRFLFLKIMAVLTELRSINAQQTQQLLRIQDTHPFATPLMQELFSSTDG
Assay Protocol Summary: rPXR cells were dispensed at 2,000 per well in 5uL of assay medium into white, solid-bottom 1536-well plates using a Multidrop Combi dispenser (Thermo Scientific). The assay plates were incubated at 37 C for 5hr before transferring 23 nL of test compounds dissolved in DMSO and positive control via Pintool station (Wako). The assay plates were incubated at 37 C for 24 hr. Then 5ul One-Glo assay reagent (Promega) was added to each plate by a Flying Reagent Dispenser (FRD, Aurora Discovery) and following 30 min incubation at room temperature, luciferase activity was quantified on a ViewLux plate reader (Perkin Elmer).
(Quantitative high-throughput screening tests each substance at several concentrations.)
Turning to `O=C1CC[C@@H](C(=O)N[C@H]2C[C@@H]2c2ccccc2)N1`, the max activation is -3.97%. Still for that read-out and setting: under `O=C(O)/C=C/C(O)c1ccc(Cl)cc1` (stereo not given) stands -1.46%.

As to `Cc1ncc(C[n+]2csc(CCOP(=O)(O)O)c2C)c(N)n1`, the max activation was -1.3%.

In the case of `Cc1cc(-c2ccc(N=Nc3ccc4c(S(=O)(=O)O)cc(S(=O)(=O)O)c(N)c4c3O)c(C)c2)ccc1N=Nc1ccc2c(S(=O)(=O)O)cc(S(=O)(=O)O)c(N)c2c1O`, the max activation is -5.28%. Same read-out and setting: under `CC/C=C\C/C=C\C/C=C\C/C=C\C/C=C\C/C=C\CCC(=O)O` stands -7.03%; under `CCCC(CCC)C(=O)OC1C[C@H]2CC[C@@H](C1)[N+]2(C)C` (stereo not given in full), -0.777%. As for `C[C@@H]1C[C@H]2[C@@H]3C[C@H](F)C4=CC(=O)C=C[C@]4(C)[C@@]3(Cl)[C@@H](O)C[C@]2(C)[C@H]1C(=O)COC(=O)C(C)(C)C`, the Potency is 2.82 µM (active).

With `C=CC1=C(C(=O)O)N2C(=O)[C@@H](NC(=O)/C(=N\O)c3csc(N)n3)[C@H]2SC1` (stereo in doubt), the max activation is -3.55%. Same read-out and setting: under `CC(C)=CCC/C(C)=C/CC/C(C)=C/CC/C(C)=C/CC1=C(C)C(=O)c2ccccc2C1=O` stands -1.32%; under `Cc1cnc(C(=O)O)c[n+]1[O-]`, -2.61% and 6.98% and -0.594%; under `C=CC[N@@+]12CC[C@@]34c5ccccc5N5/C=C6/[C@H]7C[C@H]8[C@@]9(CC[N@@+]8(CC=C)C/C7=C/CO)c7ccccc7N(/C=C(/[C@@H](C[C@@H]31)/C(=C\CO)C2)[C@H]54)[C@@H]69`, 3.06%.

Turning to `CCOC(=O)Cc1ccc(-c2ccccc2)cc1`, the max activation is -3.15%. The same measure, in the same setting: under `CC[C@@]1([C@@H]2O[C@@H]([C@H]3O[C@@](O)(CO)[C@H](C)C[C@@H]3C)C[C@@H]2C)CC[C@H]([C@]2(C)CC[C@]3(C[C@H](O)[C@@H](C)[C@@H]([C@@H](C)[C@@H](OC)[C@H](C)C(=O)O)O3)O2)O1` (stereo in doubt) stands -15.4%; under `C[C@H](O)CN(C)C`, -2.23%.

For `O=C(O)COc1ccccc1/C=N/NC(=O)c1ccncc1`, the max activation was -3.2%. Same read-out and setting: under `CC(CNC(=O)c1cccnc1)NC(=O)c1cccnc1` (stereo not given) stands -2.47%; under `Oc1ccc(Cl)c2c1CCC2`, 0.0185%; under `CSCCC(N)C(=O)O` (stereo not given), -0.631%. On to `OCC1(CO)COC(C(Cl)(Cl)Cl)OC1`, for which the max activation was -2.81%. Same read-out and setting: under `CO/N=C(\C(=O)N[C@@H]1C(=O)N2C(C(=O)[O-])=C(C[n+]3cccc4c3CCC4)CS[C@H]12)c1csc(N)n1` stands -2.77%; under `O=C(O)c1cc(=O)c2c3nc4ccccc4oc-3cc(=O)c2[nH]1`, -7.15%. Same read-out and setting: under `NC(=O)[C@H]1O[C@@H](O)[C@H](O)[C@@H](O)[C@@H]1O` stands -0.18%; under `CC/C(=C(/CC)c1ccc(OP(=O)(O)O)cc1)c1ccc(OP(=O)(O)O)cc1`, -1.74%; under `CCCCCCOC(=O)c1cccnc1`, -0.199%. The same measure, in the same setting: under `N[C@H](C(=O)O)[C@@H]1CC(Cl)=NO1` stands -12.5%. Consider `FC(F)(F)C(F)(F)C(F)(F)C(F)(F)C(F)(F)F`, for which the max activation is -2.03%. On the same count and under the same terms, under `C=C(Nc1ccc(OCC)cc1)Nc1ccc(OCC)cc1` stands -1.1% and 0.608%; under `O=C(O)c1ccc(NC2OC[C@@H](O)[C@H](O)[C@H]2O)cc1` (stereo not given in full), 10.7%. Regarding `C=N[C@@H](C(=O)N[C@@H]1C(=O)N2[C@@H]1SC(C)(C)[C@@H]2C(=O)O)c1ccccc1`, the max activation was -2.74%. Turning to `CC/C=C\C/C=C\C/C=C\C/C=C\C/C=C\CCCC(=O)O`, the max activation is -0.855%. For `CC(=O)OCC(=O)[C@@]1(O)CC[C@H]2[C@@H]3C[C@H](C)C4=CC(=O)C=C[C@]4(C)[C@H]3[C@@H](O)C[C@@]21C`, the Potency is 7.94 µM (active). For the compound `C[C@]12O[C@H](C[C@]1(O)CO)n1c3ccccc3c3c4c(c5c6ccccc6n2c5c31)CNC4=O`, the max activation was -24.6%. With `CC(=O)OCC1=C(C(=O)O)N2C(=O)[C@@H](NC(=O)Cc3ccccc3)[C@H]2SC1`, the max activation is -4.93%. Turning to `CC(=O)OCC(=O)[C@@]1(O)CC[C@H]2[C@@H]3CCC4=CC(=O)CC[C@]4(C)C3=CC[C@@]21C`, the max activation is -1.67%. Same read-out and setting: under `c1ccc2c(c1)OCC(CN1CCCCC1)O2` (stereo not given) stands -3.94%; under `CCOc1cc(CC(=O)N[C@@H](CC(C)C)c2ccccc2N2CCCCC2)ccc1C(=O)O`, -4.89%. On the same count and under the same terms, under `NCCO/C=C/[C@H](N)C(=O)O` stands -1.97%; under `COC1=C(OC)C(=O)C(C/C=C(\C)CC/C=C(\C)CC/C=C(\C)CC/C=C(\C)CC/C=C(\C)CC/C=C(\C)CC/C=C(\C)CC/C=C(\C)CC/C=C(\C)CCC=C(C)C)=C(C)C1=O`, -2.14%. On the same count and under the same terms, under `O=C(O)CCCC/C=C(\c1ccccc1)c1cccnc1` stands -2.2%; under `CN(C/C=C/c1ccccc1)Cc1cccc2ccccc12`, -2.12%.
